The structures appear in SMILES notation. The panel holds about 79,000 compounds, 15% with a hit somewhere; the sample as a whole holds those more often. A number with no mark means an inactive call. The source made the active and inactive calls. Cut-off read from the data, not from the text of the source: active = growth inhibition above about 70%; inactive = the rest.

The nature of one test: NCI Yeast Anticancer Drug Screen. Data for the mec2-1 strain (AID 157). Conditions: S. cerevisiae mec2-1 strain, at 5.0 µM (retest, dose inferred, filed as 0.5), stronger effect = higher value. The method, boiled down:
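mec2-1 yeast strain, carrying an alteration in DNA damage repair or cell cycle control, was exposed to compounds; growth inhibition was measured relative to vehicle-treated controls.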
As to `CCC(c1ccccc1)N1C(=O)c2ccccc2S1(=O)=O` (stereo not given), the growth inhibition is -2%.
On the same count and under the same terms, then `Cc1ccc2cc3ccccc3c(-c3ccccc3)c2c1`, with -13%; and `CC(=O)Oc1ccc(C)cc1C(C)(C)C`, with 1%.
For `CCCCCCCCCCC[N+](C)(C)CCCCCC[N+](C)(C)CCCCCCCCCCC`, the growth inhibition is 97% (active).
On the same count and under the same terms, to `CCN(CC)CCCNc1nc(NCCCN(CC)CC)c2nc(-c3ccccc3)c(-c3ccccc3)nc2n1` belongs 2%.
The same measure, in the same setting: then `O=[N+]([O-])c1cnc(Sc2cncc[n+]2[O-])s1`, with 100% (active); and `O=c1[nH]c(=O)c2cc([N+](=O)[O-])cc([N+](=O)[O-])c2[nH]1`, with 6%; and `O=C(NC(=O)C(F)(F)F)Nc1ccc(Cl)cc1`, with -2%.
On the same count and under the same terms, then `O=[N+]([O-])c1ccc(S)c(Cl)c1`, with 20%.
With `CS(=O)(=O)n1c(C(O)c2ccccc2)nc2ccccc21` (stereo not given), the growth inhibition was 10%.
On the same count and under the same terms, then `O=C(NCc1ccccc1)C1C(=O)N(Cc2ccccc2)C(=O)/C1=N/O` (stereo not given), with 2%.
The same measure, in the same setting: to `C[n+]1c(/C=C/c2ccccc2Cl)sc2ccccc21` belongs 99% (active); to `CC(=O)c1ccc(Cl)c(N=Cc2cc(Br)ccc2O)c1`, 35%.
For the molecule `O=C(c1ccc(Cl)cc1)c1ccc([N+](=O)[O-])cc1`, the growth inhibition was -4%.
Same read-out and setting: then `Nc1ccc2c(c1)[nH]c(=O)c1cc(Cl)c(Cl)cc12`, with 27%; and `COc1ccc(C2CC(c3c(O)ccc4ccccc34)=NN2)cc1OC` (stereo not given), with -3%.
As for `CC[N+]1(C)CCC(O)(c2ccc(Cl)c(Cl)c2)C(C(=O)c2ccc(Cl)c(Cl)c2)C1` (stereo not given), the growth inhibition was 4%.
Still for that read-out and setting: to `Nc1nc(Cl)cc(NCC2(CO)CC(CCCc3ccccc3)C2)n1` (stereo not given) belongs 10%; to `Nc1nc(-c2cc3cc(Cl)ccc3o2)cs1`, 34%; to `O=C(N(c1ccc(Cl)cc1)c1ccc(Cl)cc1)C(Cl)(Cl)Cl`, 23%.
The same measure, in the same setting: to `NC(CSSCC(N)C(=O)Nc1ccc2ccccc2c1)C(=O)Nc1ccc2ccccc2c1` (stereo not given) belongs 42%; to `O=C/C=C/c1cc([N+](=O)[O-])ccc1Cl`, -47%.
Same read-out and setting: then `COc1cc(C(c2cc3c(cc2OC(C)=O)OCO3)C(C(C)=O)C(C)=O)cc(OC)c1OC(C)=O` (stereo not given), with -4%; and `CCCCc1ccc(Nc2nc(N)c3[nH]cnc3n2)cc1`, with 25%.
`O=C(O)/C=C/C(=O)Nc1cccc2ccccc12`: the growth inhibition is 44%.
On the same count and under the same terms, to `Cc1cc(O)c(C(=O)/C=C/c2ccnc3ccccc23)c(=O)o1` belongs -17%.
Same read-out and setting: to `ONC1=Nc2ccccc2OCc2cc(Br)c(Br)cc2COc2ccccc2N=C1NO` belongs 19%; to `NNC(=O)c1ccc(N)cc1O`, -3%; to `O=C(N/C(=C\c1ccc2c(c1)OCO2)c1nc2ccccc2s1)c1ccccc1`, 1%.
On the same count and under the same terms, then `CC1=NN(C(=O)c2ccncc2)C(=O)C1N=Nc1ccc(C)c([N+](=O)[O-])c1` (stereo not given), with 2%; and `COc1ccc2nc3cc(Cl)ccc3c(Nc3nccs3)c2c1`, with 12%; and `S=C(S)NCCN1CCNCC1`, with -20%.
In the case of `ClCc1nc2ccccc2c2ccccc12`, the growth inhibition was 22%.
Same read-out and setting: then `ClC1=C(Cl)C(Cl)(C(Cl)(Cl)Cl)C(Cl)=C1Cl`, with 100% (active).
Same read-out and setting: then `FC(F)(F)COP1(OCC(F)(F)F)=NP(OCC(F)(F)F)(OCC(F)(F)F)=NP(c2ccccc2)(c2ccccc2)=N1`, with -1%; and `CC(C)c1c(P(=O)(c2ccccc2)c2ccccc2)n(C)c2ccccc12`, with -34%.
Same read-out and setting: then `CN(CCC1CCCCC1)CCC1CCCCC1`, with 9%; and `Cc1nc(Cl)nc(N)c1[N+](=O)[O-]`, with 8%.
In the case of `Nc1ccc2[nH]c3ccccc3c2c1`, the growth inhibition is 0%.
Same read-out and setting: to `COc1ccc(NC(=O)CSC(N)=O)cc1` belongs -1%.

Still in this test, the particulars now being: S. cerevisiae mec2-1 strain, at 50.0 µM (retest, dose inferred, filed as 5.0), stronger effect = higher value.
On to `CCC(c1ccccc1)N1C(=O)c2ccccc2S1(=O)=O` (stereo not given), for which the growth inhibition was 22%.
On the same count and under the same terms, to `Cc1ccc2cc3ccccc3c(-c3ccccc3)c2c1` belongs -29%; to `CC(=O)Oc1ccc(C)cc1C(C)(C)C`, -4%.
Still for that read-out and setting: to `CCCCCCCCCCC[N+](C)(C)CCCCCC[N+](C)(C)CCCCCCCCCCC` belongs 99% (active); to `CCN(CC)CCCNc1nc(NCCCN(CC)CC)c2nc(-c3ccccc3)c(-c3ccccc3)nc2n1`, 93% (active).
Same read-out and setting: to `O=[N+]([O-])c1cnc(Sc2cncc[n+]2[O-])s1` belongs 100% (active); to `O=c1[nH]c(=O)c2cc([N+](=O)[O-])cc([N+](=O)[O-])c2[nH]1`, 57%.
Consider `O=C(NC(=O)C(F)(F)F)Nc1ccc(Cl)cc1`, for which the growth inhibition is -8%.
Regarding `O=[N+]([O-])c1ccc(S)c(Cl)c1`, the growth inhibition was 95% (active).
Same read-out and setting: then `CS(=O)(=O)n1c(C(O)c2ccccc2)nc2ccccc21` (stereo not given), with -1%; and `O=C(NCc1ccccc1)C1C(=O)N(Cc2ccccc2)C(=O)/C1=N/O` (stereo not given), with 1%.
The same measure, in the same setting: to `C[n+]1c(/C=C/c2ccccc2Cl)sc2ccccc21` belongs 99% (active).
Still for that read-out and setting: to `CC(=O)c1ccc(Cl)c(N=Cc2cc(Br)ccc2O)c1` belongs 81% (active); to `O=C(c1ccc(Cl)cc1)c1ccc([N+](=O)[O-])cc1`, 1%.
Consider `Nc1ccc2c(c1)[nH]c(=O)c1cc(Cl)c(Cl)cc12`, for which the growth inhibition is 60%.
On to `COc1ccc(C2CC(c3c(O)ccc4ccccc34)=NN2)cc1OC` (stereo not given), for which the growth inhibition is 97% (active).
With `CC[N+]1(C)CCC(O)(c2ccc(Cl)c(Cl)c2)C(C(=O)c2ccc(Cl)c(Cl)c2)C1` (stereo not given), the growth inhibition is 100% (active).
Still for that read-out and setting: then `Nc1nc(Cl)cc(NCC2(CO)CC(CCCc3ccccc3)C2)n1` (stereo not given), with 7%; and `Nc1nc(-c2cc3cc(Cl)ccc3o2)cs1`, with 61%; and `O=C(N(c1ccc(Cl)cc1)c1ccc(Cl)cc1)C(Cl)(Cl)Cl`, with 63%.
On the same count and under the same terms, to `NC(CSSCC(N)C(=O)Nc1ccc2ccccc2c1)C(=O)Nc1ccc2ccccc2c1` (stereo not given) belongs 100% (active); to `O=C/C=C/c1cc([N+](=O)[O-])ccc1Cl`, 79% (active); to `COc1cc(C(c2cc3c(cc2OC(C)=O)OCO3)C(C(C)=O)C(C)=O)cc(OC)c1OC(C)=O` (stereo not given), 18%.
On the same count and under the same terms, then `CCCCc1ccc(Nc2nc(N)c3[nH]cnc3n2)cc1`, with 26%.
With `O=C(O)/C=C/C(=O)Nc1cccc2ccccc12`, the growth inhibition was 49%.
As for `Cc1cc(O)c(C(=O)/C=C/c2ccnc3ccccc23)c(=O)o1`, the growth inhibition was -1%.
On the same count and under the same terms, then `ONC1=Nc2ccccc2OCc2cc(Br)c(Br)cc2COc2ccccc2N=C1NO`, with 98% (active); and `NNC(=O)c1ccc(N)cc1O`, with -1%; and `O=C(N/C(=C\c1ccc2c(c1)OCO2)c1nc2ccccc2s1)c1ccccc1`, with 98% (active).
With `CC1=NN(C(=O)c2ccncc2)C(=O)C1N=Nc1ccc(C)c([N+](=O)[O-])c1` (stereo not given), the growth inhibition was 28%.
The same measure, in the same setting: then `COc1ccc2nc3cc(Cl)ccc3c(Nc3nccs3)c2c1`, with 93% (active); and `S=C(S)NCCN1CCNCC1`, with -10%; and `ClCc1nc2ccccc2c2ccccc12`, with 26%.
Regarding `ClC1=C(Cl)C(Cl)(C(Cl)(Cl)Cl)C(Cl)=C1Cl`, the growth inhibition was 99% (active).
On the same count and under the same terms, to `FC(F)(F)COP1(OCC(F)(F)F)=NP(OCC(F)(F)F)(OCC(F)(F)F)=NP(c2ccccc2)(c2ccccc2)=N1` belongs -1%; to `CC(C)c1c(P(=O)(c2ccccc2)c2ccccc2)n(C)c2ccccc12`, 98% (active); to `CN(CCC1CCCCC1)CCC1CCCCC1`, 72% (active).
Consider `Cc1nc(Cl)nc(N)c1[N+](=O)[O-]`, for which the growth inhibition is 55%.
On the same count and under the same terms, to `Nc1ccc2[nH]c3ccccc3c2c1` belongs 1%; to `COc1ccc(NC(=O)CSC(N)=O)cc1`, 20%.

(Values after PubChem BioAssay (NCI).)
